Compound activity from PubChem BioAssay.
The list is not random: actives were taken first. Their share in the collection is about 3.8%.
TGFb SMAD3 inh – blocks TGF-b signaling; HepG2 CAGA-GFP TGF-b/SMAD3 reporter, GFP fluorescence, 18 h; TGF-beta stimulated, 500 pg/mL final; Potency, µM (top dose mostly 46.1 µM), for inactives: at the top dose activity, negative = inhibition, most hits filed as inhibitors; 410,000 tested, 1.2% active; further: on the % scale 0 is the no-effect control and ±100 the full control effect; nearly all actives have a fitted effect of over 65% in size
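Using HEPG2 CAGA-GFP reporter cells at 1000 cells/well, we pinned test compounds, stimulated with recombinant TGF-beta (500 pg/mL final) and measured total well GFP after 18 h.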
HT1080 IDH1KD tx – HT-1080 IDH1 knockdown cell toxicity (counter line). 360,000 tested, 2% active. HT-1080 IDH1 knockdown viability, ATP luminescence, 48 h. Potency, µM (doses to about 46.1 µM), for inactives: at the top dose activity, negative = toxicity, usual class: cytotoxic;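 further: 0% = DMSO wells and -100% = cell-free medium wells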
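HT-1080-IDH1KD cells (IDH1 knocked down), 750/well in RPMI with 5% FBS, treated with compound 48 h at 37 degrees C. Viability by CellTiter-Glo luminescence, normalised to DMSO and no-cell wells; concentration-response curves classed.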
S2 tox – reduces viability in counter-screen for ATXN expression inhibitors; S2 cells (HEK-293 line with an ATXN2-luciferase reporter) viability, CellTiter-Fluor protease fluorescence, 24 h; Potency, µM (highest dose often 56.7 µM), actives largely listed as cytotoxic; 400,000 tested, 0.49% active; further: nearly all actives have a fitted effect of over 40% in size
HepG2 tox – kills HepG2 cells in TGF-b inhibitor counter-screen; Potency, µM (doses to about 46.1 µM), for the others: at the highest dose activity change, negative = cytotoxicity, most hits filed as cytotoxic; HepG2 CAGA-GFP viability, ATP luminescence, 18 h; 410,000 tested, 0.76% active
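CellTiter-Glo luminescence gave cytotoxicity after 18 hours at 37 degrees C. The cells were HepG2 CAGA-GFP in 1% FBS DMEM, stimulated with 500 pg/mL TGF-beta after compound addition. %Activity was normalised to no-cell wells (complete cell-killing) and DMSO (no toxicity), and curves were fitted and classified.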
HT1080NT lethal – kills 2HG-producing HT-1080-NT fibrosarcoma cells | Potency, µM (highest dose often 46.1 µM), for the others: top-dose activity, negative = less viability, actives largely listed as cytotoxic | HT-1080-NT fibrosarcoma viability, CellTiter-Glo ATP luminescence, 48 h | 360,000 tested, 1.6% active;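 further: NT is the 2HG producing partner of a matched IDH1 knockdown line; 0% = DMSO-treated cells and -100% = media-only wells without cells; nearly all actives have a fitted effect of over 55% in size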
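HT-1080-NT fibrosarcoma cells (2HG-overproducing), 750 cells/well in RPMI with 5% FBS, dosed after 2 h and incubated 48 h at 37C. CellTiter-Glo luminescence normalized to DMSO and no-cell wells; concentration-response curves fitted and classed.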
ATXN2 expr inh – reduces ATXN2 reporter expression in HEK-293 cells. Potency, µM (top dose mostly 57 µM), without a hit: at the highest dose activity change, negative = inhibition, actives largely listed as inhibitors. HEK-293 ATXN2-luciferase reporter, luminescence, 24 h. 360,000 tested, 0.72% active; further: on the % scale 0 is the no-effect control and ±100 the full control effect; nearly all actives have a fitted effect of over 55% in size
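qHTS (up to 57 uM final) was run with 24 h compound exposure of reporter cells at 37 °C. Each well was multiplexed: SteadyGlo luminescence measured ATXN2-luciferase expression after a fluorogenic Gly-Phe-AFC viability readout (25 uM final).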
Active calls of the source: *; i = inactive; ? = inconclusive; · = no result given. The call rests on the fitted dose curve; in most records, active means well fitted curve in the direction sought with a large enough effect; inconclusive means small, poorly fitted or top-dose-only effect, or another doubt; inactive means no such curve, though single readings can be large; an effect the other way counts as inactive or inconclusive. Potency means the concentration at half of the fitted maximal effect.

SMILES	TGFb SMAD3 inh	HT1080 IDH1KD tx	S2 tox	HepG2 tox	HT1080NT lethal	ATXN2 expr inh
COc1cccc2sc(Nc3nnc(-c4ccccc4Cl)o3)nc12	?	?	?	-31.9%	?	?
O=C(Nc1cccc(S(=O)(=O)N2CCCC2)c1)c1ccc(Cl)nc1	-17.0%	6.51µM*	i	2.0%	?	?
Cc1ccccc1-c1cccc(CN2CCc3nnc(C(NS(C)(=O)=O)C(C)C)n3CC2)c1 (stereo not drawn)	·	·	i	·	·	·
CCCn1c(SCC(=O)Nc2ccccc2N2CCCCC2)nc2c1c(=O)n(C)c(=O)n2C	?	-29.3%	i	-5.3%	15.8µM*	?
O=C1/C(=C/c2ccccc2)NC(=S)N1C(c1ccccc1)c1ccccc1	-0.8%	9.2µM*	?	-57.6%	?	-16.4%
COc1cccc(-c2ccc(NC(=O)C3=C(C(=O)O)CCC3)c(F)c2)c1	·	·	·	·	·	-16.4%
Cc1cc(Nc2cccc(Cl)c2)nc2ccc(NC(=O)Cc3cccc(C(F)(F)F)c3)cc12	?	·	i	-59.2%	·	?
COc1ccc(OC)c(NC(=O)Nc2cc(NC(=O)Nc3cc(OC)ccc3OC)c(C)nc2C)c1	16.8%	23.1µM*	i	-6.0%	18.4µM*	-25.9%
CCOc1ccc(-c2oc3ccc(C)cc3c(=O)c2O)cc1	?	·	·	-2.3%	·	22.8%
COc1ccc(CNC(=O)CCCc2nnc3n(C(C)C)c(=O)c4sccc4n23)cc1	-5.8%	·	·	2.4%	·	·
Cc1ccccc1NC(=O)c1sc2nc(-c3ccncc3)ccc2c1N	2.4%	·	i	-39.4%	·	20µM*
Cn1nnnc1SCCNCc1ccccc1Cl	-10.9%	·	i	5.5%	·	12.9%
COc1cccc(-c2sc3ccc(OC)cc3c2C#CC2(O)CCCCC2)c1	?	?	i	-41.1%	?	1.4%
COc1ccc(Br)cc1C1NC(c2ccc3c(c2)OCO3)=CC(c2cc(Cl)ccc2O)N1 (stereo not drawn)	?	·	·	11.2µM*	·	·
Cc1ccc2[nH]c3c(c2c1)CN(C(=O)CN1CCCc2ccccc21)CC3	-11.9%	23.1µM*	i	-22.2%	?	-8.3%
Cc1ccc(NC(=O)CC2Nc3cccc4cccc(c34)NC2=O)cc1 (stereo not drawn)	11.2µM*	·	·	-27.8%	·	·
CC(C)(C)c1ccc2c(c1)OC(C(=O)N/N=C\c1ccncc1)CO2 (stereo not drawn)	-12.1%	-25.0%	·	20µM*	-6.8%	-19.4%
Cc1ccc(-c2ccc(/C=N/c3ncn[nH]3)o2)cc1Cl	?	-0.6%	i	-21.2%	0.8%	15.8µM*
CCCCN1C(=O)C(=O)c2cc(Cl)ccc21	12.6µM*	20.6µM*	?	-86.4%	25.9µM*	?
CCN(C(=O)c1cc2c(s1)-c1c(C)cccc1OC2)c1cc(C)ccc1C	11.2µM*	·	i	-28.5%	·	-15.2%
Cc1cccc(C)c1N/C=C/c1onc(C)c1[N+](=O)[O-]	18.0%	1.6%	i	1.7%	-5.4%	-7.9%
COc1ccc(S(=O)(=O)NN(C)c2nc(C(F)(F)F)nc3ccccc23)cc1	2.8%	16.4µM*	?	1.9%	20.6µM*	-21.5%
Cc1cc(Cl)c(OCCOCCN2CCCCC2)c(Br)c1	0.7%	7.7%	i	1.9%	11.2%	-28.8%
CN(C)CCN(Cc1ccco1)C(=O)c1cc2c(s1)-c1ccccc1OC2	?	·	·	12.6µM*	·	·
Nc1c(C(=O)c2ccccc2)sc2nsc(SCCN3CCCC3)c12	33.5%	23.1µM*	i	-36.0%	11.6µM*	?
SMILES	TGFb SMAD3 inh	HT1080 IDH1KD tx	S2 tox	HepG2 tox	HT1080NT lethal	ATXN2 expr inh
COc1ccc(NC(=O)c2cnc(N3CCCCC3)c3ccccc23)cc1Cl	?	·	·	-9.2%	·	·
N=c1c2c(ncn1Cc1ccco1)Oc1c(ccc3ccccc13)C2c1ccccc1 (stereo not drawn)	0.0%	?	?	-27.8%	16.4µM*	?
Cc1ccc(CN(C)C(=O)c2ccc(NS(=O)(=O)c3ccc4[nH]c(=O)[nH]c4c3)cc2)cc1	?	6.4%	i	4.5%	-0.6%	9.6%
COC(=O)c1cn([C@@H]2C[C@@H](C(=O)Nc3cccc(SC)c3)N(C3CCCC3)C2)nn1	·	·	i	·	·	·
O=C1c2ccccc2C(=O)c2c(/C=C/N3CCCCC3)ccnc21	?	23.1µM*	?	3.55µM*	-20.2%	?
CC1=C(C(=O)Nc2ccccc2C)C(c2cccnc2)n2nc(SCc3ccccc3F)nc2N1 (stereo not drawn)	-3.2%	·	i	-11.4%	·	-9.5%
COc1ccc(-c2nnc(SCC(=O)Nc3cccc(Cl)c3C)nc2-c2ccc(OC)cc2)cc1	-13.4%	·	i	6.9%	·	0.9%
Cc1ccc(OCC(O)Cn2c(=N)n(Cc3ccccc3)c3ccccc32)cc1 (stereo not drawn)	?	18.4µM*	?	12.6µM*	-24.6%	?
Nc1c(C(=O)NCC2CCCO2)sc2nc3c(c(-c4ccco4)c12)CC/C3=C\c1ccco1 (stereo not drawn)	17.8µM*	0.2%	i	5.6%	-1.9%	4.4%
O=C1C(=Cc2ccccn2)CCc2ccccc21	10µM*	?	?	12.6µM*	?	·
COc1ccc(C(OCC(O)CNCCc2ccc(S(N)(=O)=O)cc2)c2ccc(OC)cc2)cc1 (stereo not drawn)	-18.9%	?	i	-26.1%	-24.7%	-14.5%
Cc1ccc(-c2noc(COc3ccc(Br)c(C)c3)n2)cc1	-0.9%	·	i	-17.1%	·	16.4%
Cc1cc(C)cc(NC(=O)CCCn2c(=O)c3cccn3c3ccccc32)c1	11.2µM*	·	·	-52.3%	·	·
O=S(=O)(c1ccc(Cl)cc1)N1CCN(Cc2c[nH]c3ccccc23)CC1	-8.8%	2.7%	·	2.0%	-1.1%	·
CCOC(=O)Cn1c(=O)n(-c2ccc(Cl)cc2)c2nc(-c3ccc(Cl)cc3)nc(C(N)=O)c21	29.4%	·	i	-12.6%	·	-0.6%
Cc1[nH]c2ccccc2c1CN1CCN(c2ccccn2)CC1	0.0%	1.0%	i	-30.0%	7.2%	13.8%
CC(/C=N/NC(=O)c1nnn(-c2nonc2N)c1C(C)C)=C\c1ccccc1	15.8µM*	0.0%	?	-37.8%	-26.6%	·
